“And” between values parts separate entries of the source, which are not always exact repeats. Identical values can stand only once. Results filed as inconclusive are left out. The source made the active and inactive calls. Calls follow the shape of the dose curve; as a rule, active = well fitted curve in the direction sought with a large enough effect; inconclusive = small, poorly fitted or top-dose-only effect, or another doubt; inactive = no such curve, though single readings can be large; an effect the other way counts as inactive or inconclusive.

In the first assay the target is Tyrosine-protein kinase Yes (Homo sapiens) (UniProt P07947). The experiment in a line: qHTS for small molecule inhibitors of Yes1 kinase: Primary Screen (AID 686947). Also: nearly all actives have a fitted effect of over 60% in size. Also: potency is read from the fitted curve at half-maximal effect. The conditions noted are these: Yes1 kinase biochemical qHTS inhibition; series mostly up to 76.9 µM. In short, it runs like this: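 Yes1 (4 nM) preincubated 20 min with compound, then 60 min room-temperature reaction with 0.1 mM ATP and 0.3 mg/mL poly(E4Y) in pH 7.5 Tris, 10 mM MgCl2. ADP measured by ADP-Glo luminescence, normalised to enzyme/no-enzyme controls.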
Tyrosine-protein kinase Yes (Homo sapiens), sequence (P07947 whole entry, looked up): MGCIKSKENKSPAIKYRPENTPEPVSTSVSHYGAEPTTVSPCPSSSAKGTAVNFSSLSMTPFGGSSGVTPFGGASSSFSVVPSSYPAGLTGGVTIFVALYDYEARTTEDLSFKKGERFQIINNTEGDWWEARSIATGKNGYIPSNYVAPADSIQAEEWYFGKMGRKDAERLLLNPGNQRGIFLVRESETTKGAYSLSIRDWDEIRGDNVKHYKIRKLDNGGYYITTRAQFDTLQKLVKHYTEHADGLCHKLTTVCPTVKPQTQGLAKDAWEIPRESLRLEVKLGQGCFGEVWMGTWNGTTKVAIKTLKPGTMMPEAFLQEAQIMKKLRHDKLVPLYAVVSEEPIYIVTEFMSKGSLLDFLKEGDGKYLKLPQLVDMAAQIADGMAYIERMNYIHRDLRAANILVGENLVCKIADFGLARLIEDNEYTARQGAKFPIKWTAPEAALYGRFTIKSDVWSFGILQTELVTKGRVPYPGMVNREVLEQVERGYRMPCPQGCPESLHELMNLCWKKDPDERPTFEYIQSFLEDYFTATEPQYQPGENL
(In general: Quantitative high-throughput screening tests each substance at several concentrations.)
With `CCc1cccc(CC)c1C=Cc1cncc(C(=O)NC)c1`, the Potency is 26 µM (active). On the same count and under the same terms, as for `O=C(Nc1ccc(Oc2ccc3nc(NC(=O)c4ccco4)[nH]c3c2)cc1)Nc1cc(C(F)(F)F)ccc1F`, the figure is 4.12 µM (active); as for `CC(C)(CO)CNC(=O)c1ccc2[nH]c(O)c(N=Nc3ccc(S(N)(=O)=O)cc3)c2c1`, 2.32 µM (active); as for `COC(=O)Nc1nc2ccc(Oc3ccc(NC(=O)Nc4cccc(C(=O)O)c4)cc3)cc2[nH]1`, “inactive”. On the same count and under the same terms, as for `Nc1nccc(-c2c(-c3ccc(F)cc3)ncn2C2CCC(O)CC2)n1` (configuration not stated), the figure is 0.733 µM (active); as for `COC(=O)Nc1nc2ccc(Sc3ccc(NC(=O)Nc4cc(C(F)(F)F)ccc4F)cc3)cc2[nH]1`, “inactive”; as for `COc1cc(Nc2nccc(-c3cnn4ncccc34)n2)cc(OC)c1`, 0.519 µM (active). Same read-out and setting: the figure for `Nc1nc(-c2ccc(F)cc2)c(-c2ccc3ncccc3n2)s1` is 0.463 µM (active). Turning to `Cc1cc(O)cc(C)c1C=Cc1cncc(C(=O)N(C)C)c1`, the Potency is 23.2 µM (active). Turning to `Cc1ccc(O)cc1Nc1ccnc2cc(-c3ccccn3)ccc12`, the Potency is 0.0073 µM (active). The same measure, in the same setting: as for `Nc1nc(-c2ccccn2)c(-c2ccc3ncccc3n2)s1`, the entry is “inactive”; as for `O=S1CCN(Cc2ccc(-c3ccc4ncnc(Nc5ccc(OCc6ccccc6)c(F)c5)c4c3)o2)CC1`, 0.463 µM (active). Same read-out and setting: the figure for `CS(=O)(=O)CCNCc1ccc(-c2ccc3ncnc(Nc4ccc(OCc5ccccc5)c(Cl)c4)c3c2)o1` is 0.923 µM (active); for `CN(c1ccc(NC(=O)NCCN2CCOCC2)cc1)c1ccnc(Nc2ccc(CS(C)(=O)=O)cc2)n1` it is 11.6 µM (active).

Take `Cc1cc(-c2ccco2)cc(C)c1C=Cc1cncc(-c2nn[nH]n2)c1`: the Potency was 1.04 µM (active). Same read-out and setting: as for `Cc1nc(-c2ccccc2)n2nc(NCCCN3CCOCC3)ncc12`, the figure is 32.8 µM (active); as for `CCCN1CCC(c2ccc(Nc3nc(Nc4cc(F)ccc4C(N)=O)c4cc[nH]c4n3)c(OC)c2)CC1`, “inactive”.

For `COC(=O)Nc1nc2ccc(Oc3ccc(NC(=O)Nc4ccccc4)cc3)cc2[nH]1`, the Potency entry was “inactive”. On the same count and under the same terms, the entry for `NS(=O)(=O)c1cccc(-c2cc3ccncc3cc2OCc2ccccc2)c1` is “inactive”. Take `COc1cc(Nc2ncc3c(C)nc(-c4cccc(C(F)(F)F)c4)n3n2)cc(OC)c1OC`: the Potency was 0.582 µM (active).

On to `CC(Oc1cc(-n2cnc3ccc(OCC4CCN(C)CC4)cc32)sc1C(N)=O)c1ccccc1C(F)(F)F` (configuration not stated), for which the Potency is 1.46 µM (active).

Regarding `NC(=O)c1ccc2c(-c3ccnc(NCCCO)n3)c(-c3ccc(F)cc3)nn2c1`, the Potency was 6.54 µM (active). The same measure, in the same setting: the entry for `CCC(=O)Nc1ccc(C)c(-c2ccc(C(=O)NCC3CC3)cc2)c1` is “inactive”; for `Clc1ccc(CNc2nccc(-c3cnn4ncccc34)n2)cc1` it is “inactive”; for `NS(=O)(=O)c1ccc(N=Nc2c(O)[nH]c3ccc(C(=O)NCCCn4ccnc4)cc23)cc1` it is 2.6 µM (active). On the same count and under the same terms, the figure for `CS(=O)(=O)CCNCc1coc(-c2ccc3ncnc(Nc4ccc(OCc5ccccc5)cc4)c3c2)c1` is 1.84 µM (active); for `O=C1NC(=O)C(c2cccc(Cl)c2)=C1Nc1ccc(Cl)c(C(=O)O)c1` it is “inactive”; for `NS(=O)(=O)c1ccc(N=Nc2c(O)[nH]c3ccc(C(=O)NCc4ccncc4)cc23)cc1` it is 4.63 µM (active). Still for that read-out and setting: as for `Cc1cc(O)cc(C)c1C=Cc1cncc(C(=O)OC(C)(C)C)c1`, the figure is 0.733 µM (active).

For `CS(=O)(=O)CCNCc1ccoc1-c1ccc2ncnc(Nc3ccc(OCc4ccccc4)cc3)c2c1`, the Potency is 3.68 µM (active). Still for that read-out and setting: as for `CCn1c(-c2nonc2N)nc2ccccc21`, the entry is “inactive”; as for `CCCN(CCS(C)(=O)=O)Cc1ccc(-c2ccc3ncnc(Nc4ccc(OCc5cccc(F)c5)c(Cl)c4)c3c2)o1`, 6.54 µM (active). For the compound `CS(=O)(=O)CCNCc1ccc(-c2ccc3ncnc(Nc4ccc(OCc5ccccc5)c(Br)c4)c3c2)o1`, the Potency was 2.32 µM (active). The same measure, in the same setting: as for `CCOc1ccc2c(-c3ccnc(Nc4cccc(C(F)(F)F)c4)n3)cnn2n1`, the entry is “inactive”; as for `COc1cc(C=NNc2ncnc3c2cnn3C(C)C)ccc1O`, 0.184 µM (active). In the case of `CCc1ccc(Oc2nccc(-c3c(-c4ccc(F)cc4)ncn3C3CCNCC3)n2)cc1`, the Potency result was “inactive”.

As for `CCn1c(-c2nonc2N)nc2c(C#CC(C)(C)O)nc(OC(CN)c3ccccc3)cc21` (configuration not stated), the Potency was 0.654 µM (active).

On to `NS(=O)(=O)c1ccc(N=Cc2c(O)[nH]c3ccc4ncsc4c23)cc1`, for which the Potency is 823 nM (active) and 923 nM (active).

Test system in the next assay: not listed separately
The experiment in a line: qHTS for small molecule inhibitors of Yes1 kinase: Counter Assay (AID 686950).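 Also: no kinase present so only ADP-Glo detection of a fixed ADP amount is tested; luminescence from ADP-Glo reporting ADP in a fixed ATP and ADP mixture.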 The conditions noted are these: series mostly up to 76.9 µM. The procedure, abridged:
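Enzyme-free detection counter-screen: compounds preincubated 20 min in buffer, then 0.08 mM ATP plus 0.02 mM ADP added for 60 min at room temperature; ADP-Glo luminescence. Buffer 50 mM Tris pH 7.5, 10 mM MgCl2, 150 mM NaCl; normalized to ATP+ADP and ATP-only controls.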
Turning to `Nc1nccc(-c2c(-c3ccc(F)cc3)ncn2C2CCC(O)CC2)n1` (configuration not stated), the compound was classed as inactive.

Regarding `Cc1ccc(O)cc1Nc1ccnc2cc(-c3ccccn3)ccc12`, the result was inactive.

`CS(=O)(=O)CCNCc1ccc(-c2ccc3ncnc(Nc4ccc(OCc5ccccc5)c(Cl)c4)c3c2)o1`: the call was inactive. The same measure, in the same setting: as for `Cc1nc(-c2ccccc2)n2nc(NCCCN3CCOCC3)ncc12`, the entry is “inactive”; as for `COc1cc(Nc2ncc3c(C)nc(-c4cccc(C(F)(F)F)c4)n3n2)cc(OC)c1OC`, “inactive”. Still for that read-out and setting: the entry for `CC(Oc1cc(-n2cnc3ccc(OCC4CCN(C)CC4)cc32)sc1C(N)=O)c1ccccc1C(F)(F)F` (configuration not stated) is “inactive”. On the same count and under the same terms, as for `NS(=O)(=O)c1ccc(N=Nc2c(O)[nH]c3ccc(C(=O)NCCCn4ccnc4)cc23)cc1`, the entry is “inactive”; as for `CS(=O)(=O)CCNCc1coc(-c2ccc3ncnc(Nc4ccc(OCc5ccccc5)cc4)c3c2)c1`, “inactive”; as for `CCOc1ccc2c(-c3ccnc(Nc4cccc(C(F)(F)F)c4)n3)cnn2n1`, “inactive”.

The record behind these values is PubChem BioAssay (NCATS).
